Reference: PubChem BioAssay (NCI)
This is part of a sample that, as a whole, favours compounds with a hit. Of some 83,000 tested, about 20% had one in any assay.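 Values shown are percent growth following 48 h exposure of cells in 96-well plates to a single concentration of compound; below 10 was considered active.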 Calls of active or inactive are those of the source.

What was measured:
Assay in all cases: NCI-60 one-dose screen, 48 h (100 = growth as untreated, 0 = no growth, -100 = all killed)
HCT-15 colon = settings: 10 µM unless noted
HT29 colon = settings: 10 µM unless noted
SNB-75 CNS = settings: 10 µM unless noted
U251 CNS = settings: 10 µM unless noted
PC-3 prostate = settings: 10 µM unless noted
SK-MEL-5 melanoma = settings: 10 µM unless noted
UACC-62 melanoma = settings: 10 µM unless noted
LOX IMVI melanoma = settings: 10 µM
SK-MEL-28 melanoma = settings: 10 µM unless noted
SK-MEL-2 melanoma = settings: 10 µM unless noted
EKVX NSCLC = settings: 10 µM unless noted
SN12C renal = settings: 10 µM unless noted
UO-31 renal = settings: 10 µM unless noted
TK-10 renal = settings: 10 µM unless noted
ACHN renal = settings: 10 µM unless noted
CAKI-1 renal = settings: 10 µM unless noted
A498 renal = settings: 10 µM unless noted
CCRF-CEM leukemia = settings: 10 µM unless noted
MOLT-4 leukemia = settings: 10 µM unless noted

Measured: growth

CC1CN(c2oc(-c3ccc([N+](=O)[O-])cc3)nc2C#N)CC(C)O1 (stereo not drawn)
inactive: HCT-15 colon 97.1% | HT29 colon 112% | SNB-75 CNS 98.8% | U251 CNS 104% | PC-3 prostate 96.7% | SK-MEL-5 melanoma 104% | UACC-62 melanoma 84% | LOX IMVI melanoma 95.6% | SK-MEL-28 melanoma 105% | SK-MEL-2 melanoma 103% | EKVX NSCLC 95.2% | SN12C renal 91.5% | UO-31 renal 81.7% | TK-10 renal 109% | ACHN renal 108% | CAKI-1 renal 98.2% | A498 renal 97.2% | CCRF-CEM leukemia 100% | MOLT-4 leukemia 99.8%

Cc1ccc(C(=O)CSc2nc3ccc(F)cc3c(=O)n2-c2ccc(Cl)cc2)cc1
active: SNB-75 CNS -19.4%
inactive: HCT-15 colon 59.2% | HT29 colon 49.9% | U251 CNS 19.6% | PC-3 prostate 25.9% | SK-MEL-5 melanoma 68.1% | UACC-62 melanoma 71.4% | LOX IMVI melanoma 60.7% | SK-MEL-28 melanoma 77.2% | SK-MEL-2 melanoma 99.1% | EKVX NSCLC 51.1% | UO-31 renal 56.4% | TK-10 renal 83.7% | ACHN renal 33.3% | CAKI-1 renal 10.1% | A498 renal 55.7% | CCRF-CEM leukemia 75.8% | MOLT-4 leukemia 82.4%

O=C(COc1ccc(NC(=O)Nc2ccccc2)cc1)N=Nc1c(O)[nH]c2ccc([N+](=O)[O-])cc12
active: HT29 colon 6.92% | SNB-75 CNS 7.51% | U251 CNS -72.8% | PC-3 prostate 2.22% | SK-MEL-28 melanoma -43.9% | SK-MEL-2 melanoma -69.2% | SN12C renal 9.08%
inactive: HCT-15 colon 103% | SK-MEL-5 melanoma 28.4% | UACC-62 melanoma 16% | EKVX NSCLC 73.5% | UO-31 renal 80.2% | TK-10 renal 116% | ACHN renal 96.2% | CAKI-1 renal 78.4% | A498 renal 133% | CCRF-CEM leukemia 18.4%

CCOC(=O)COc1c(OC)c(OC)cc2oc(-c3cccc(C(=O)Nc4ccc(Cl)cc4)c3)cc(=O)c12
inactive: HCT-15 colon 21.5% | HT29 colon 22.9% | SNB-75 CNS 34.6% | U251 CNS 39.9% | PC-3 prostate 41.1% | SK-MEL-5 melanoma 22.3% | UACC-62 melanoma 55.1% | SK-MEL-28 melanoma 68.6% | SK-MEL-2 melanoma 71.3% | EKVX NSCLC 62.5% | SN12C renal 58.3% | UO-31 renal 28.1% | TK-10 renal 87.7% | ACHN renal 73.1% | CAKI-1 renal 48.4% | A498 renal 82.7% | MOLT-4 leukemia 19.8%

CCCCSc1nc(NCCc2c[nH]c3ccccc23)c(C#N)c(-c2ccccc2)n1
inactive: HCT-15 colon 16.8% | SNB-75 CNS 70.7% | PC-3 prostate 13.2% | SK-MEL-5 melanoma 17.2% | UACC-62 melanoma 72% | SK-MEL-28 melanoma 81.1% | SK-MEL-2 melanoma 74% | EKVX NSCLC 32.9% | UO-31 renal 45.5% | TK-10 renal 74.3% | ACHN renal 43.2% | CAKI-1 renal 35.2% | A498 renal 61.8% | MOLT-4 leukemia 13.8%
active: HT29 colon 1.16% | U251 CNS 8.25% | CCRF-CEM leukemia 8.29%

CCCCCCCCc1ccc(C(=O)Nc2ccc(C)cc2C(=O)O)cc1C
inactive: HCT-15 colon 94% | HT29 colon 108% | SNB-75 CNS 92.4% | U251 CNS 88.1% | PC-3 prostate 84.2% | SK-MEL-5 melanoma 94.3% | UACC-62 melanoma 91.3% | LOX IMVI melanoma 101% | SK-MEL-2 melanoma 97.5% | EKVX NSCLC 88.4% | UO-31 renal 78.6% | TK-10 renal 102% | ACHN renal 84.4% | CAKI-1 renal 78.2% | A498 renal 98.8% | CCRF-CEM leukemia 79.8%

CN(C)c1ccnc(CNCCSC2(c3ccccc3)c3ccccc3C=Cc3ccccc32)c1
active: HCT-15 colon -36.9% | HT29 colon -46.4% | SNB-75 CNS -10.9% | U251 CNS -77.1% | PC-3 prostate -23.3% | SK-MEL-5 melanoma -99.4% | UACC-62 melanoma -32.2% | SK-MEL-28 melanoma -64.6% | SK-MEL-2 melanoma -46.6% | EKVX NSCLC -24.3% | TK-10 renal 0.124% | CAKI-1 renal 3.63% | A498 renal -38.8% | CCRF-CEM leukemia -2.57% | MOLT-4 leukemia 7.41%
inactive: UO-31 renal 13.5% | ACHN renal 12.8%

COc1cc(/C=C/C(=O)c2nnn(-c3ccc(Cl)cc3)c2C)cc(OC)c1OC
inactive: HCT-15 colon 12.4% | HT29 colon 15.5% | SNB-75 CNS 22.5% | U251 CNS 17.3% | PC-3 prostate 30.6% | SK-MEL-5 melanoma 21.5% | UACC-62 melanoma 28.7% | SK-MEL-28 melanoma 46.9% | SK-MEL-2 melanoma 51.3% | EKVX NSCLC 10.1% | SN12C renal 15.5% | UO-31 renal 54% | TK-10 renal 86.7% | ACHN renal 42.4% | CAKI-1 renal 43.2% | A498 renal 132%
active: MOLT-4 leukemia -10.7%

Cc1cc(=O)oc2cc(OCCCCOc3ccc(/C=C/C(=O)Nc4ccccc4N)cc3)ccc12
active: SK-MEL-5 melanoma -66.1% | LOX IMVI melanoma 0.965%
inactive: HCT-15 colon 75.8% | HT29 colon 91.4% | SNB-75 CNS 67% | U251 CNS 60.2% | PC-3 prostate 61% | UACC-62 melanoma 69.2% | SK-MEL-28 melanoma 81.2% | SK-MEL-2 melanoma 111% | EKVX NSCLC 60.3% | UO-31 renal 23.3% | TK-10 renal 112% | ACHN renal 68.2% | CAKI-1 renal 59.8% | A498 renal 84.1% | CCRF-CEM leukemia 10.9% | MOLT-4 leukemia 27.8%

Clc1ccc(-c2ccc(OCCCN3CCN(c4ccncc4)CC3)cc2)cc1
active: HCT-15 colon -66% | HT29 colon -30.6% | CCRF-CEM leukemia 4.35% | MOLT-4 leukemia 1.95%
inactive: SNB-75 CNS 83.6% | U251 CNS 35.7% | PC-3 prostate 24.6% | SK-MEL-5 melanoma 13.7% | UACC-62 melanoma 74% | SK-MEL-28 melanoma 90.1% | SK-MEL-2 melanoma 100% | EKVX NSCLC 30.7% | UO-31 renal 66.3% | TK-10 renal 89.5% | ACHN renal 87.8% | CAKI-1 renal 66.6% | A498 renal 84.7%

CC(C)Sc1nc(NCCc2c[nH]c3ccccc23)c(C#N)c(-c2ccccc2)n1
inactive: SNB-75 CNS 60.6% | U251 CNS 15.5% | PC-3 prostate 12.6% | UACC-62 melanoma 79.4% | SK-MEL-28 melanoma 81.5% | SK-MEL-2 melanoma 68.7% | EKVX NSCLC 18% | UO-31 renal 32.1% | TK-10 renal 67.4% | ACHN renal 33% | CAKI-1 renal 34.3% | A498 renal 23.4%
active: HCT-15 colon -19.9% | HT29 colon -30.6% | SK-MEL-5 melanoma -6.58% | LOX IMVI melanoma -68.7% | CCRF-CEM leukemia 8.66% | MOLT-4 leukemia 5.18%

COc1cccc(COc2ccc(NC(=O)Nc3ccc(Cl)c(C(F)(F)F)c3)cc2)c1
inactive: HCT-15 colon 11.8% | HT29 colon 43.5% | SNB-75 CNS 32.1% | U251 CNS 31.8% | PC-3 prostate 16.3% | SK-MEL-28 melanoma 69.6% | SK-MEL-2 melanoma 51.5% | EKVX NSCLC 35.2% | SN12C renal 33% | TK-10 renal 45.1% | ACHN renal 11.2% | CAKI-1 renal 24.2% | A498 renal 35.3% | CCRF-CEM leukemia 34.1% | MOLT-4 leukemia 28.1%
active: SK-MEL-5 melanoma -77% | UO-31 renal 7.91%

CCCSc1nc(NCCc2c[nH]c3ccccc23)c(C#N)c(-c2ccc(OC)cc2)n1
inactive: HCT-15 colon 21.8% | HT29 colon 22.5% | SNB-75 CNS 78.9% | U251 CNS 41.5% | PC-3 prostate 15.1% | SK-MEL-5 melanoma 29.5% | SK-MEL-28 melanoma 71.4% | SK-MEL-2 melanoma 75.5% | EKVX NSCLC 32.5% | UO-31 renal 41.8% | TK-10 renal 82.9% | ACHN renal 64.9% | CAKI-1 renal 51% | A498 renal 61.4% | CCRF-CEM leukemia 25.7% | MOLT-4 leukemia 26.1%

Cc1ccc2c(N)c(C(=O)Nc3ccc(OC(F)(F)F)cc3)sc2n1
inactive: HCT-15 colon 61% | HT29 colon 75.2% | SNB-75 CNS 91.8% | U251 CNS 84.6% | PC-3 prostate 58.4% | SK-MEL-5 melanoma 26% | SK-MEL-28 melanoma 85.5% | SK-MEL-2 melanoma 67.4% | EKVX NSCLC 26.9% | SN12C renal 70.2% | UO-31 renal 56.2% | TK-10 renal 95.4% | ACHN renal 61.2% | CAKI-1 renal 55.8% | A498 renal 119% | CCRF-CEM leukemia 64.8%

O=c1[nH]c2ccccc2cc1CSc1cccc(Nc2nccc(-c3ccc4ccccc4c3)n2)c1
inactive: HCT-15 colon 65.1% | HT29 colon 81.8% | SNB-75 CNS 84.6% | U251 CNS 81.9% | PC-3 prostate 71% | SK-MEL-5 melanoma 63.8% | UACC-62 melanoma 95.2% | LOX IMVI melanoma 87.4% | SK-MEL-28 melanoma 106% | SK-MEL-2 melanoma 98.3% | EKVX NSCLC 95.4% | UO-31 renal 73.4% | TK-10 renal 79.9% | ACHN renal 95.5% | CAKI-1 renal 81.2% | A498 renal 106% | CCRF-CEM leukemia 46.8% | MOLT-4 leukemia 65.9%

Cc1cc(=O)oc2cc(OCCOc3ccc(/C=C/C(=O)Nc4ccccc4N)cc3)ccc12
inactive: HCT-15 colon 39.7% | HT29 colon 30.5% | SNB-75 CNS 36.6% | U251 CNS 30.7% | PC-3 prostate 32.1% | UACC-62 melanoma 33.2% | SK-MEL-2 melanoma 59.1% | EKVX NSCLC 38.8% | TK-10 renal 43.3% | ACHN renal 37.1% | CAKI-1 renal 30.7% | A498 renal 14.4%
active: SK-MEL-5 melanoma -87.6% | LOX IMVI melanoma -73.2% | UO-31 renal 7.73% | CCRF-CEM leukemia 6.51% | MOLT-4 leukemia 4.54%

CCCSc1nc(NCCc2c[nH]c3ccccc23)c(C#N)c(-c2ccc(F)cc2)n1
inactive: HCT-15 colon 18.8% | HT29 colon 15.6% | SNB-75 CNS 85.7% | U251 CNS 28.2% | PC-3 prostate 23.8% | SK-MEL-5 melanoma 13.1% | UACC-62 melanoma 54.6% | LOX IMVI melanoma 21.1% | SK-MEL-28 melanoma 63.3% | SK-MEL-2 melanoma 92% | EKVX NSCLC 50.8% | UO-31 renal 68.7% | TK-10 renal 91.6% | ACHN renal 59.2% | CAKI-1 renal 52.3% | A498 renal 96.8% | CCRF-CEM leukemia 33.6% | MOLT-4 leukemia 42.5%
